# Data: PubChem BioAssay (NCATS)
# Inconclusive results are not listed. Where a call stands in place of a potency, no number is given. Active and inactive are the calls of the source. Calls follow the shape of the dose curve; as a rule, active = well fitted curve in the direction sought with a large enough effect; inconclusive = small, poorly fitted or top-dose-only effect, or another doubt; inactive = no such curve, though single readings can be large; an effect the other way counts as inactive or inconclusive.
# Assays:
# [1] = target: Voltage-gated inwardly rectifying potassium channel KCNH2 (Homo sapiens) (UniProt Q12809); assay: qHTS Assay for Small Molecule Inhibitors of the Human hERG Channel Activity (AID 588834);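 also: lower thallium flux fluorescence means stronger hERG block; nearly all actives have a fitted effect of over 50% in size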; also: potency is read from the fitted curve at half-maximal effect
# Voltage-gated inwardly rectifying potassium channel KCNH2 (Homo sapiens), sequence (Q12809 whole entry, looked up): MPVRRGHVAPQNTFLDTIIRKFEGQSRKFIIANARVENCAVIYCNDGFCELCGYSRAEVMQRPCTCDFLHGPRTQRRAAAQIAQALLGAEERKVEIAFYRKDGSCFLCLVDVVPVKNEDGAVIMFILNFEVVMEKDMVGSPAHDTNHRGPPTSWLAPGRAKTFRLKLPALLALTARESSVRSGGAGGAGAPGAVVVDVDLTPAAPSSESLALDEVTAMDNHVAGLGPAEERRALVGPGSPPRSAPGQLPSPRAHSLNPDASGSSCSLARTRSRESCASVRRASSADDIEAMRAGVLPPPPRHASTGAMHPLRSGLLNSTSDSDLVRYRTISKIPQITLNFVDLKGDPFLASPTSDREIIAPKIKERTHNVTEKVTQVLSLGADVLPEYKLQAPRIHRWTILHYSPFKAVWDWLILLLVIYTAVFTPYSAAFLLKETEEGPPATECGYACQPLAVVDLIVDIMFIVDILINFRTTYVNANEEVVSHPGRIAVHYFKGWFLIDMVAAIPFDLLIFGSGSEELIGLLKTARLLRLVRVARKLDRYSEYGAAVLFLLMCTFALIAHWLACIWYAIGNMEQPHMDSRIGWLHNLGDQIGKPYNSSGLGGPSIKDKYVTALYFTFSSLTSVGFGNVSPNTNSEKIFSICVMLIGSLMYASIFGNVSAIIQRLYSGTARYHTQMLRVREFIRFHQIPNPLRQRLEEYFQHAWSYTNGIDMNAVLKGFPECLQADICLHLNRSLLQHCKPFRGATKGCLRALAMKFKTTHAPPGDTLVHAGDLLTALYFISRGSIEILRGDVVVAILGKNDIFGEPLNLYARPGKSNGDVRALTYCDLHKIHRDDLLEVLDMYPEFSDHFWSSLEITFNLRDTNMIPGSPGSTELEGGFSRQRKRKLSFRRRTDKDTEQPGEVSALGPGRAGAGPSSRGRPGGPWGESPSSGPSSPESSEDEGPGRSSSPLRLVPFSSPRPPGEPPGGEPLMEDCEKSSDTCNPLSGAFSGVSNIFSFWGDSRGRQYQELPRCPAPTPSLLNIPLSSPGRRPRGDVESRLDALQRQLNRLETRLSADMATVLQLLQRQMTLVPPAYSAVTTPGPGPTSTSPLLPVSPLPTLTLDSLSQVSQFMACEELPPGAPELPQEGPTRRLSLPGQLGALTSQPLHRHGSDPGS
# Method in brief: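 U2OS cells transduced with hERG via BacMam (MOI ~100), plated 2000/well, loaded with FluxOR thallium dye, compound ~10 min, then stimulation buffer; fluorescence decrease read kinetically; AC50 from Hill fits.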
# [2] = target: Luciferin 4-monooxygenase (Photinus pyralis) (UniProt P08659); assay: Biochemical firefly luciferase enzyme assay for NPC (AID 624030); also: nearly all actives have a fitted effect of over 70% in size; also: potency is read from the fitted curve at half-maximal effect
# Luciferin 4-monooxygenase (Photinus pyralis), sequence (P08659 whole entry, looked up): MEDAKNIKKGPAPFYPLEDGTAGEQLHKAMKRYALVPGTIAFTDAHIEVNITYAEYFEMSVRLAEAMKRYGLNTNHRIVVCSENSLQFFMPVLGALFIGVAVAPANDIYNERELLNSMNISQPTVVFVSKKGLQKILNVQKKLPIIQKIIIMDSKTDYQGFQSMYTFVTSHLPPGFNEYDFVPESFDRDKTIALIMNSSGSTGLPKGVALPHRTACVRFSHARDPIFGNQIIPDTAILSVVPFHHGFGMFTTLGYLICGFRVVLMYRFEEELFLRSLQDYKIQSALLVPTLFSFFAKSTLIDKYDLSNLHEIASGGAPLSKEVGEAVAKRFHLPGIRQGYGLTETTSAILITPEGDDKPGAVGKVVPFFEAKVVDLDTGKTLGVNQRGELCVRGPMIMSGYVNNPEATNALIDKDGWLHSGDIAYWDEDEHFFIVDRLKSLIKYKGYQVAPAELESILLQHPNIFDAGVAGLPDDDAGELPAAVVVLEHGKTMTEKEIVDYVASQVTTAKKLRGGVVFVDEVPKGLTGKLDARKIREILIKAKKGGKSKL
# Method in brief: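 Purified P. pyralis luciferase at 10 nM in 50 mM Tris Acetate (final), luminescence read within 5 minutes of enzyme addition to compounds. Activity normalised to PTC124 versus DMSO; concentration-response curves classed by r2, magnitude and activity.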
# [3] = S16 Schwann cell viability assay (CellTiter-Glo assay) (AID 624031);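 also: cellular ATP luminescence as a viability measure; series mostly up to about 58 µM; nearly all actives have a fitted effect of over 70% in size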
# Method in brief: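 Native S16 rat Schwann cells, 500-750 cells/well in DMEM with 10% FBS, dosed with compound after overnight culture and incubated 24h at 37 degree Celsius/5% CO2. Viability by CellTiter-Glo luminescence; % activity normalized to no-cell wells and DMSO-treated cells.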
# [4] = S16 Schwann cell PMP22 intronic element firefly luciferase assay (AID 624032); also: series mostly up to about 58 µM; nearly all actives have a fitted effect of over 30% in size
# Method in brief: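 Rat S16 Schwann cells stably carrying firefly luciferase driven by a PMP22 intronic element, in 10% FBS, treated 24 h at 37 C. ONE-Glo luminescence normalized to PTC124 control and DMSO (0%); curves classed by r2, magnitude and activity.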
Structure (SMILES),Potency [1],Potency [2],outcome [3],Potency [4]
O=C(N/N=C/c1ccc([N+](=O)[O-])o1)c1cc([N+](=O)[O-])cc([N+](=O)[O-])c1O,inactive,36.1 µM (active),inactive,inactive
COc1c2c(cc3c1OCO3)CCN(C)C2,inactive,inactive,inactive,inactive
COC1CC(=C(c2cccs2)c2cccs2)C[N+](C)(C)C1 (stereo not given),inactive,inactive,inactive,inactive
O=C(O)/C=C\C(=O)O,inactive,–,–,–
CCC1(c2ccccc2)C(=O)N(COC)C(=O)N(COC)C1=O,inactive,inactive,inactive,inactive
C=CCN1C[C@H](C)N([C@H](c2ccc(C(=O)N(CC)CC)cc2)c2cccc(OC)c2)C[C@H]1C,3.98 µM (active),inactive,–,–
CCCCCCCCCC(=O)O[C@H]1CC[C@H]2[C@@H]3CCC4=CC(=O)CC[C@@H]4[C@H]3CC[C@]12C,inactive,inactive,inactive,inactive
O=C1CN=C(c2ccccc2)c2cc([N+](=O)[O-])ccc2N1,inactive,inactive,inactive,inactive
CN1C(=O)NC(=O)C(C)(C2=CCCCC2)C1=O (stereo not given),inactive,inactive,inactive,inactive
NNc1ccccc1,inactive,inactive,inactive,inactive
